# Source: PubChem
# In the library only some 7.6% were active in any assay of this set; here they are far more common.
# MCF10A rerep: A quantitative high throughput screen for small molecules that induce DNA re-replication in MCF 10a normal breast cells; actives 2.9% (n = 350,000); MCF 10A DNA re-replication, Hoechst nuclear intensity, 48 h; AID 624296, 2012; Potency, µM (doses to about 46.1 µM), without a hit: at the top dose activity, positive = re-replication, actives largely listed as activators; further: potency means the concentration at half of the fitted maximal effect; % of control where 0% means no effect; nearly all actives have a fitted effect of over 50% in size
# KCNH2 3.1 block: qHTS for Inhibitors of KCHN2 3.1: Mutant qHTS; Potassium voltage-gated channel subfamily H member 2, brain isoform KCNH2 3.1 (human); actives 0.95% (n = 340,000); U2OS KCNH2 3.1, thallium flux FluxOr; stronger effect = lower value; activity change, % (tested at about 1.8 µM);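 active means maximum activity change below -70%; inconclusive means maximum activity change from -70% to -50%; inactive means maximum activity change above -50%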;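 further: thallium influx rate constant from kinetic fluorescence after stimulation buffer; on the % scale 0 is the no-effect control and ±100 the full control effect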
#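 Steps: virus added to U2OS suspension (4 h, RT, dark); medium with 10% FBS added, cells plated, 37 C overnight; FluxOr/Red40 loading buffer 45 min RT; stimulation buffer, 2 min kinetic read; rate constant normalized.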
# KCNH2 WT inh: qHTS for Inhibitors of KCHN2 3.1: Wildtype qHTS; activity change, % at 1.84 µM; U2OS, BacMam KCNH2, thallium flux FluxOr; stronger effect = lower value; Voltage-gated inwardly rectifying potassium channel KCNH2 (Homo sapiens), Q12809; actives 0.37% (n = 340,000);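 active means maximum activity change below -70%; inconclusive means maximum activity change between -70% and -50%; inactive means maximum activity change above -50%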; further: on the % scale 0 is the no-effect control and ±100 the full control effect
#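 U2OS cells transduced with wild-type KCNH2 virus are loaded with FluxOr dye for 45 min, and thallium flux is measured in kinetic reads before and after stimulation buffer. Rate constants are normalized to DMSO controls.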
# SW480 rerep: A quantitative high throughput screen for small molecules that induce DNA re-replication in SW480 colon adenocarcinoma cells; AID 624297, 2012; Potency, µM (series often up to 46.1 µM), for inactives: top-dose re-replication activation, actives largely listed as activators; actives 1.8% (n = 340,000); SW480 DNA re-replication, Hoechst DNA content imaging, 48 h; further: potency means the concentration at half of the fitted maximal effect; % of control where 0% means no effect; nearly all actives have a fitted effect of over 55% in size
#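 Readout is total intensity of Hoechst-stained nuclei, excited at 405 nm and collected at 500-530 nm. Compound treatment lasted 48 hr at 37 C in 5% CO2 before staining.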
# KB-V1 cytotox: qHTS assay for MDR1-selective chemotherapeutics: Primary screen using the drug-selected MDR subline cells KB-V1. KB-V1 MDR cells viability, CellTiter-Glo, 72 h. Potency, µM (top dose mostly 46.1 µM), most hits filed as cytotoxic. actives 3.4% (n = 400,000). AID 1347076, 2019; further: potency means the concentration at half of the fitted maximal effect; on the % scale 0 is the no-effect control and ±100 the full control effect; nearly all actives have a fitted effect of over 60% in size
#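 Readout: CellTiter-Glo luminescence, 10 min after addition. Cells: KB-V1 MDR subline, 72 h at 37 degrees C with compound. Analysis: corrected, normalized data fitted to concentration-effect curves.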
# KB-3-1 tox: qHTS assay for MDR1-selective chemotherapeutics: Primary screen using the parental adenocarcinoma cell KB-3-1. KB-3-1 viability, CellTiter-Glo ATP luminescence, 72 h. Potency, µM (highest dose often 46.1 µM), most hits filed as cytotoxic. actives 1.4% (n = 400,000). AID 1347075, 2019; further: potency means the concentration at half of the fitted maximal effect; on the % scale 0 is the no-effect control and ±100 the full control effect; nearly all actives have a fitted effect of over 60% in size
#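 Viability of parental KB-3-1 cells, measured by CellTiter-Glo luminescence, followed a 72 h incubation at 37 °C with pinned compounds in phenol-red-free DMEM containing 10% FBS.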
# * marks the source's active call; other numbers are inactive results; i = inactive; u = inconclusive; x = not tested or not shown. Unless noted, the call rests on the fitted dose curve; in most records, active means well fitted curve in the direction sought with a large enough effect; inconclusive means small, poorly fitted or top-dose-only effect, or another doubt; inactive means no such curve, though single readings can be large; an effect the other way counts as inactive or inconclusive.
SMILES,MCF10A rerep,KCNH2 3.1 block,KCNH2 WT inh,SW480 rerep,KB-V1 cytotox,KB-3-1 tox
O=c1c2ccccc2nc(/C=C/c2cccc([N+](=O)[O-])c2)n1CCO,-31%,3,6,-3%,u,i
COc1ccc(CN2CCC3CC2c2cc(-c4cccc(C)c4)ccc23)cc1 (configuration not stated),9.2µM*,-29,-8,u,i,i
CCOc1ccccc1NC(=O)N1CCN(Cc2cc(=O)n3nc(-c4ccc(C)cc4)sc3n2)CC1,x,x,x,x,i,i
CCCCN1C(=O)C(CC(=O)NCCCCc2ccccc2)CC(C(=O)N(C(C)C)C(C)C)=C1C (configuration not stated),x,6,0,x,u,i
COc1ccc(CN(C)C(C)C(=O)Nc2ccc([N+](=O)[O-])cc2Cl)cc1OC (configuration not stated),18%,-85*,0,u,5.2µM*,i
CN(C)S(=O)(=O)c1cccc2c1C(=O)c1ccccc1C2=O,-24%,4,-31,21µM*,i,i
C#C[C@]1(O)CC[C@@H]2[C@H]3CCC4=CC(=O)CC[C@H]4[C@H]3C(=C)C[C@@]21CC,13%,x,x,-4%,x,x
O=c1c2ccccc2nnn1COc1cccc(Cl)c1,-2%,1,10,0%,i,i
Cc1ccc(C)c(NC(=O)CN(C)C(=O)c2ccc(-c3cccc(C(F)(F)F)c3)o2)c1,20%,11,6,-3%,18µM*,i
COc1ccc(Cl)cc1NC(=O)CN1C(=O)CC(C)S(=O)(=O)c2ccccc21 (configuration not stated),-42%,-4,-6,11%,i,i
COc1cccc(Nc2c3c(nc4c(-c5ccccc5)c(C)nn24)CCC3)c1,21µM*,-7,17,u,18µM*,u
COc1ccc2nc(NC(=S)N(C)C)sc2c1,11%,-2,12,-9%,3.3µM*,21µM*
CCOc1ccc(Nc2nc(N)nc(CN3CCN(c4ccccc4F)CC3)n2)cc1,u,-7,i,18%,u,i
O=C(c1cc(C2CCCCN2S(=O)(=O)c2cccs2)on1)N1CCOCC1 (configuration not stated),x,x,x,x,i,i
COc1ccc(Cl)cc1NC(=O)CSc1nc(Nc2ccccc2)nc(N2CCOCC2)n1,20%,-13,-18,u,i,i
COc1cc(Nc2nc3ccccc3n3nnnc23)cc(OC)c1OC,29µM*,7,7,-5%,i,i
OC(CN1C2=NCCN2c2ccccc21)c1ccc(Br)cc1 (configuration not stated),-4%,-73*,21,-3%,i,i
CC(=O)Nc1ccc(SCC(=O)c2cc(C)n(-c3ccccc3F)c2C)cc1,23µM*,0,-9,15%,u,u
O=C1CC(c2cc(Br)ccc2F)c2cc3c(cc2N1)CCC3 (configuration not stated),1.5µM*,-7,6,1.2µM*,u,1.6µM*
COc1cc(NC(=O)COCc2cc(-c3ccc4c(c3)OCO4)on2)c(OC)cc1Cl,x,x,x,x,i,i
CC(C)(C)NC(=O)C(c1cccc2ccccc12)n1c(=O)c(-c2ccco2)nc2ccccc21 (configuration not stated),x,x,x,x,i,i
O=C(CCNS(=O)(=O)c1ccccc1)NNC(=O)COc1ccc(Cl)cc1,6%,7,6,-4%,u,i
